# Measurements as given in PubChem BioAssay AID1347076 (National Center for Advancing Translational Sciences (NCATS), 2019).
# Screen size: about 400,000 compounds; about 13,000 (3.2%) were called active. Roughly 18% stayed inconclusive and do not appear here. Only a selection was taken, and actives are over-represented in it overall. Values without a mark were called inactive. The call rests on the fitted dose curve; in most records, active means well fitted cell-killing curve with a large enough effect; inconclusive means small, poorly fitted or top-dose-only effect, or effect the other way; inactive means flat fitted curve, though single readings scatter.
# Assay: qHTS assay for MDR1-selective chemotherapeutics: Primary screen using the drug-selected MDR subline cells KB-V1; further: nearly all actives have a fitted effect of over 60% in size
# Conditions: KB-V1 MDR cells viability, CellTiter-Glo, 72 h; series mostly up to 46.1 µM; activity change, negative = cytotoxicity: at the top concentration
# Summary of the method: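 Cells of the MDR subline KB-V1 are plated, dosed with compound at multiple concentrations, and incubated 72 h at 37 degrees C; CellTiter-Glo is then added and luminescence read after 10 min.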
# On the % scale 0 is the no-effect control and ±100 the full control effect; potency means the concentration at half of the fitted maximal effect.
Compound,"activity change, negative = cytotoxicity",Potency
COC(=O)c1ccccc1NS(=O)(=O)c1ccc2c(c1)CCCN2C(C)=O,6.42%,–
O=C(NCc1ccc2c(c1)OCO2)c1c(O)nc2sccn2c1=O,–,8.2 µM (active)
COc1cc2c(cc1OC)CN(C(=O)c1cc(=O)c3ccccc3o1)CC2,–,2.91 µM (active)
COc1cc(OC)c(NC(=O)N2CC3CCCN3c3ccccc32)cc1Cl (centres undefined),-18%,–
CC1CCN(C(=O)CSc2nnc(-c3ccco3)n2N)CC1,0%,–
CNC(=O)C[C@H]1C(=O)N(Cc2ccccc2)C[C@@H]1CSC,1.19%,–
COCCNC(=O)C1CCCN(Cc2ccccc2Cl)CC1 (centres undefined),6.18%,–
O=C(Nc1ccc(OC(F)(F)F)cc1)c1ccc2c(c1)no[n+]2[O-],–,20.6 µM (active)
CCCCCNC(=O)C1C(=O)Nc2ccccc2C(=O)N1C(C)(C)C (centres undefined),-14.7%,–
COc1ccccc1CNC(=O)C1CCN(c2nc3ccccc3o2)CC1,-16.6%,–
Cc1nc2ccc(S(=O)(=O)N(CC(=O)Nc3ccc(F)cc3)Cc3ccccc3)cc2s1,6.91%,–
Cc1nn2c(=O)cc(COC(=O)CNC(=O)c3ccc(F)cc3)nc2s1,28.8%,–
CCOC(=O)c1nn(-c2cccc(C)c2)cc1C(=O)c1ccccc1,–,14.6 µM (active)
CN1c2ccc(C=O)c3c(C=O)ccc(c23)N(C)C1(C)C,–,18.4 µM (active)
CC1CN(C(=O)c2cccc(NS(=O)(=O)c3ccc(Br)cc3)c2)CC(C)O1 (centres undefined),-24.9%,–
Cc1ccc(-n2ncc3c(N4CCC(C(N)=O)CC4)ncnc32)cc1,-12.2%,–
COc1cc(C(=O)OC(C)C(=O)NCC2CCCCC2)cc(NC(=O)c2ccco2)c1OC (centres undefined),–,20.6 µM (active)
CS(=O)(=O)c1ccc2nc(NC(=O)c3ccc(Cl)nc3)sc2c1,0.805%,–
CCOCCCNCc1cc(Br)ccc1OCC,-3.55%,–
COc1ccc(-c2cc(C(=O)N3CCN(c4ccc(F)cc4)CC3)no2)cc1,–,18.4 µM (active)
Cc1ccc(C)c(NC(=O)CCC(=O)NNC(=O)c2cccs2)c1,24.8%,–
Cc1cc(OCC(=O)Nc2nccs2)c2c(C)c(C)c(=O)oc2c1,-5.19%,–

Compound,"activity change, negative = cytotoxicity",Potency
CCOc1ccc(Br)cc1S(=O)(=O)Nc1cccc(S(=O)(=O)N(CC)CC)c1,-5.63%,–
COc1ccc2c(C)c(CCC(=O)NCc3ccc(OC)c(OC)c3)c(=O)oc2c1,-7.69%,–
Cc1c(Nc2cc(N3CCCC(C)C3)c3nonc3c2[N+](=O)[O-])c(=O)n(-c2ccccc2)n1C (centres undefined),13.6%,–
Cc1nc(NC(=O)CN(C)S(=O)(=O)c2ccc(Cl)cc2)sc1C,–,14.6 µM (active)
Cc1ccc(S(=O)(=O)N[C@H]2CCC[C@@H]2O)cc1,2.83%,–
CC(C)(C)NC(=O)C(CCc1ccccc1)n1c(=O)c(-c2ccccc2)nc2ccccc21 (centres undefined),-14%,–
CCOC(=O)c1nnn(CC(=O)Nc2cccc(F)c2)c1C(=O)OCC,13.5%,–
O=C(Nc1cccnc1)c1noc2c1CCCCC2,–,23.1 µM (active)
COc1cccc(CNCc2c(C(=O)O)n(Cc3ccc(C)cc3)c3cc(C)ccc23)c1OC,–,inactive
C=Cc1ccc(Cn2c(C(=O)O)c(CNC3CCCC3)c3ccc(C)cc32)cc1,0%,–
CC1(C(=O)NS(=O)(=O)c2ccc(C#N)cc2)CCN1C(=O)c1ccc(C2CCCCC2)cc1 (centres undefined),-15.4%,–
CCCc1nc2ccccc2c(=O)n1/N=C/c1ccc(O)c(O)c1,-23.5%,–
COC(=O)C1=C(C)NC(=O)CC1c1ccccc1OC (centres undefined),-1.64%,–
CC(NC(=O)CC1SC(N)=NC1=O)c1ccccc1 (centres undefined),-19%,–
COC(=O)c1sccc1NC(=O)c1csc2c1CCCC2,–,14.6 µM (active)
Cc1cccc(NC(=O)CSc2nc3c(oc4ccccc43)c(=O)n2-c2ccc(F)cc2)c1,2.03%,–
CC(Nc1nc(C(F)(F)F)nc2ccccc12)c1cccs1 (centres undefined),-18.5%,–
COc1ccc(NC(=O)CN2C(=O)NC(C)(c3ccccc3)C2=O)cn1 (centres undefined),19%,–
Cc1cccc(N2CCN(c3c(CN4CCCC4)c(=O)oc4ccccc34)CC2)c1C,13.2%,–
CCOC(=O)C1C(=O)C=C(c2ccc(OC)cc2)CC1c1ccco1 (centres undefined),–,11.6 µM (active)
CCc1cc2c(N3CCN(c4nnc(CC)s4)CC3)ncnc2s1,–,3.66 µM (active)
COc1ccc(NC(=O)CCCN2C(=O)CCn3nc(-c4cn(C)c5ccccc45)cc32)cc1OC,11.5%,–

Compound,"activity change, negative = cytotoxicity",Potency
O=C(CCCN1C(=O)c2cccc3cccc(c23)C1=O)N1CCN(Cc2ccc3c(c2)OCO3)CC1,4.42%,–
COc1cc(Cl)c(C)cc1NC(=O)CSc1nnc(-c2ccco2)n1CC(C)C,–,4.11 µM (active)
CN(C)c1cccc(NC(=O)c2ccc(-c3ccc(F)c(F)c3)c3ccoc23)c1,-1.95%,–
COc1ccc(C(C)(C)C)cc1NC(=O)CN(C)C1=NS(=O)(=O)c2ccccc21,-22.1%,–
COc1ccc(/C=C2\SC(=S)N(CCC(=O)N3CCOCC3)C2=O)cc1OC,12.8%,–
Cc1cccc(N2CCN(c3ccc(C(=O)O)cc3NC(=O)c3ccccc3F)CC2C)c1 (centres undefined),7.99%,–
COc1ccc(-c2ccc(CN3C(C(C)C)C(=O)N(Cc4cn(CC5CCCCC5)nn4)CCS3(=O)=O)cc2)cn1 (centres undefined),-16.7%,–
CCOC(=O)Cn1c(SC)nc2sc3c(c2c1=O)CC(C)(C)OC3,0%,–
CCOC(=O)c1ccc(NC(=O)C2CC(=O)NC(=Nc3ccc(C)c(C)c3)S2)cc1 (centres undefined),0%,–
COCCNC(=O)C1(C)CCCN(Cc2cccc(F)c2)C1 (centres undefined),5.35%,–
CC(C)NC(=O)C1(C)CCCCCN1C(=O)c1ccc(-c2ccccc2)cc1 (centres undefined),-1.14%,–
COC(=O)c1c(C)oc2ccc(N(C(=O)Oc3ccccc3)S(=O)(=O)c3ccccc3)cc12,–,2.91 µM (active)
COc1ccc2cc(C(=O)NCC3CCCO3)[nH]c2c1 (centres undefined),-5.71%,–
CCCCn1nnnc1C(c1cccc(OC)c1OC)N1CCN(C/C=C/c2ccccc2)CC1 (centres undefined),14.1%,–
COc1ccccc1CNC(=O)c1cc(=O)c2ccccc2o1,11.7%,–
O=C(Nc1ccc(F)cc1F)c1cnn(-c2ccc(F)cc2)c1-n1cccc1,-13.2%,–
FC(F)(F)Oc1ccccc1C(c1nnnn1C1CCCCC1)N1CCN(C/C=C/c2ccccc2)CC1 (centres undefined),0%,–
Cc1ccc(S(=O)(=O)N2CC[C@H]3[C@@H](C2)C(=O)C[C@@H](c2ccccc2)N3S(=O)(=O)c2ccc(C)cc2)cc1,9.68%,–
O=C(CCN1CCCCC1)Nc1ccc(F)c(F)c1,-4.41%,–
COc1cccc(CNC(=O)C(NS(=O)(=O)c2ccc3nc(C)sc3c2)C(C)C)c1 (centres undefined),-18.7%,–
